Many of the other results were omitted from the sample, so hits are more common in it than they were.
FXIa inh: blocks human coagulation factor XIa activity | purified human FXIa, fluorogenic AMC substrate cleavage | actives 0.3% (n = 33,000) | inhibition, % at 10 µM | P03951;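 active means inhibition above 40% in the primary screen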
Target sequence (P03951 19-387 limits assumed): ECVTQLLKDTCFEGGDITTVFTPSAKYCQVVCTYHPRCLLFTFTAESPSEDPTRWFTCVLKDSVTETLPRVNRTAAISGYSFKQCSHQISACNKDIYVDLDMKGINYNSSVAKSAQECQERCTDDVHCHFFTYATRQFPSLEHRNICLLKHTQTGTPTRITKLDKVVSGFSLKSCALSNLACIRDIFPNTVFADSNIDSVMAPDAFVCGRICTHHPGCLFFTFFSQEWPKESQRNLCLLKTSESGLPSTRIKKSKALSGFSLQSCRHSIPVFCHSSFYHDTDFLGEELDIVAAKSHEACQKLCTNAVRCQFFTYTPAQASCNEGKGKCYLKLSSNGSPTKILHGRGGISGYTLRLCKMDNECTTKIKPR
Target sequence (P03951 388-625 limits assumed): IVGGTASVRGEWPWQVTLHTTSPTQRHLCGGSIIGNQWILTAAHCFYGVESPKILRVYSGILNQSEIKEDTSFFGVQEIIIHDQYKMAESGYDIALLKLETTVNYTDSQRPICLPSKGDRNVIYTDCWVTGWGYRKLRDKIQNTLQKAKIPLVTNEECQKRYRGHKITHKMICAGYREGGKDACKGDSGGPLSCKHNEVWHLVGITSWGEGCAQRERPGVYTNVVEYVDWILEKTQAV
FXIIa single: inhibitors of human coagulation factor XIIa | P00748 | purified human FXIIa, AMC substrate fluorescence, 2 h | inhibition, % at 10 µM | actives 0.2% (n = 33,000) | AID 701; in the data active means inhibition above about 30%
Numbers stand for hits; i = inactive; nt = no result given.

SMILES	FXIa inh	FXIIa single
COc1ccc(-c2nc(N)n(C(C)=O)n2)cc1	i	i
CCC1CC2CC(NC(C)=O)C1C2 (stereo not given)	47	i
CC(=O)Oc1cc2oc(=O)cc(C)c2cc1OC(C)=O	i	i
CC(C)(C)c1ccc(OCC(O)CSc2ncn[nH]2)cc1 (stereo not given)	i	i
O=C(O)CCCCCNC(=O)c1ccccc1	i	i
CC(=O)N[C@H]1C[C@@H]1c1ccccc1	i	i
COc1ccc(Nc2nc(Nc3ccc(OC)cc3)nc(SC3=NCCS3)n2)cc1	i	i
COc1ccccc1N1CCN(CC(O)COc2ccc3c(c2)CCC3)CC1 (stereo not given)	i	i
O=C(CN1CCN(c2ncccn2)CC1)NCc1ccccc1	i	i
Cc1cc(S(=O)(=O)Nc2cc(C)c(O)c(C)c2)c(C)s1	i	i
Cc1cc(C#N)c(C)n1-c1cc(S(=O)(=O)N2CCOCC2)ccc1N1CCCC1	i	i
CCCn1c(SCC(=O)c2cc(C)c(C)cc2C)n[nH]c1=O	i	i
CCc1ccc(CC2S/C(=C(\C#N)C(C)=O)NC2=O)cc1 (stereo not given)	49	i
COc1cccc(C(=O)N(Cc2ccccc2)Cc2cc3cc4c(cc3[nH]c2=O)OCCO4)c1	47	i
CC(C)N(C(=O)C(=O)c1cccn1-c1ccccc1C#N)C(C)C	i	i
COc1ccc2c(c1)CCc1c(C(=O)NCc3ccc(Cl)cc3)noc1-2	i	81
COc1ccc(C2CCCN2C(=O)Nc2ccccc2)cc1OC (stereo not given)	i	i
CN(C)CCNCc1ccc(OC2CCCC2)cc1	i	i
FC(F)(F)c1cnc(Oc2ccccc2-c2nnco2)c(Cl)c1	i	i
O=C(CC1CCCC1)Nc1ccc2c(c1)CCC2	i	i
COc1ccc(CCNC(=O)CSc2nc3ccccc3o2)cc1	i	i
Cc1ccc(-c2cc(-c3ccccc3)c3c(N)c(S(C)(=O)=O)sc3n2)cc1	i	51
O=C(Nc1ccc(Cl)cc1)N(C1=NCCC1)c1ccc(OC(F)F)cc1	i	i
CCCC(=O)N(CCc1ccc(OC)cc1)Cc1nc2ccccc2c(=O)[nH]1	i	i
N#Cc1cc2c(nc1SCC(=O)Nc1sc3c(c1C#N)CCC3)CCC2	42	i
SMILES	FXIa inh	FXIIa single
O=C(C1CCC1)N(CCc1ccccc1)Cc1nc2ccccc2c(=O)[nH]1	i	34
Cc1cc(S(=O)(=O)N2CCCCCC2)c(Cl)cc1Cl	i	i
O=C(CSc1nnc(Cc2ccccc2)o1)Nc1ccc2c(c1)OCO2	i	i
CCOC(=O)COc1ccc(Br)cc1C1NC(=O)NC(C)=C1C(=O)NCc1ccccc1 (stereo not given)	i	i
CCOc1ccc(S(=O)(=O)N2CCN(c3ccccc3F)CC2)c2cccnc12	i	i
CCC(CO)NCc1ccc(OC2CCCC2)cc1 (stereo not given)	66	i
COC(=O)CSc1nnc(C)n1-c1cccc(OC)c1	43	i
CCOc1cccc2cc(C(N)=O)c(=NCc3ccccc3)oc12	52	i
Clc1ccccc1C(c1nnnn1Cc1ccco1)N1CCN(Cc2ccco2)CC1 (stereo not given)	i	i
CCOC(=O)C1C(=O)C(C(C)=O)C(=O)CC1CC(C)SCC (stereo not given)	i	i
Oc1ccc(-c2nc3ccccn3c2NCc2ccco2)cc1	i	i
Cc1cc(OC(=O)c2ccco2)c2c(C)cc(=O)oc2c1	44	31
COC(=O)CSc1nnc(C)n1-c1ccc(C)cc1	i	i
CC(NC(=O)C1CCCN(C(=O)N(C)C)C1)c1ccccc1 (stereo not given)	i	i
CN(C)S(=O)(=O)N1CCN(C(=O)c2cccs2)CC1	i	i
FC(F)(F)c1cnc(Oc2ccc(-c3nnco3)cc2)c(Cl)c1	i	31
O=C(Nc1cccnc1)C1(c2ccc(Cl)cc2)CCCC1	i	i
O=S(=O)(Cc1ccccc1)N1CCC(c2nc(-c3cccs3)no2)CC1	46	i
CS(=O)(=O)N(CC(=O)N1CCN(c2ccccc2)CC1)c1ccc(Cl)c(C(F)(F)F)c1	i	i
C/C(=N\NC(=O)CC1N=C(Cc2ccccc2)NNC1=O)c1ccc(Cl)cc1Cl (stereo not given)	i	i
CCOc1nnnc2c1sc1nc(N3CCOCC3)c3c(c12)CCCC3	i	i
O=C(Oc1ccc(Cl)c2cccnc12)c1ccco1	i	37
COc1ccc(C(=O)N(Cc2ccccc2)Cc2cc3cc4c(cc3[nH]c2=O)OCCO4)cc1	i	i
Cc1noc(C)c1CSCC(=O)N1CCN(c2ccc([N+](=O)[O-])cc2)CC1	i	i
Cc1cc(C)c2c(N)c(S(=O)(=O)Cc3ccccc3)sc2n1	i	i
SMILES	FXIa inh	FXIIa single
CC(N)(Cc1ccc(O)cc1)C(=O)O (stereo not given)	i	i
CCCCN(Cc1ccccc1)S(=O)(=O)c1cc(Br)cc2c1N(C(C)=O)C(C)C2 (stereo not given)	i	i
O=C(Nc1nc2ccccc2s1)C1CC(=O)N(c2ccc(F)cc2)C1 (stereo not given)	i	i
Cc1cc(=O)[nH]c(-n2[nH]c(C)cc2=O)n1	48	i
Cc1ccc2nsnc2c1S(=O)(=O)NCCc1c(C)[nH]c2ccc(F)cc12	i	i
Cc1ccc(C(=O)Nc2cc(C)c(OCC(=O)N3CCOCC3)c(C)c2)cc1	i	i
COc1ccc(Cn2nnnc2C(c2ccccc2Cl)N2CCC(C(N)=O)CC2)cc1 (stereo not given)	45	i
CCOC(=O)c1c(NS(C)(=O)=O)sc2c1CCC(C)C2 (stereo not given)	i	i
CCOc1ccccc1OC(=O)c1ccco1	i	i
O=C(c1ccc2c(c1)OCO2)N1CCN(c2ccc(F)cc2)CC1	i	33
CCOC(=O)C1=C(C)NC2=C(C(=O)CC(C)(C)C2)C1c1coc2ccccc2c1=O (stereo not given)	i	i
CCCn1c(=O)n(C)c(=O)c2c(SCC(=O)NCc3ccco3)nc(C3CC3)nc21	i	i
CCOC(=O)c1ccc(CC2S/C(=C(\C#N)C(C)=O)NC2=O)cc1 (stereo not given)	i	i
CC(=O)Oc1ccc2c(C)cc(=O)oc2c1	i	32
CC1=C(C(=O)OC(C)C)C(c2coc3ccccc3c2=O)C2=C(CCCC2=O)N1 (stereo not given)	50	i
CC(=O)Oc1cc(OC(C)=O)c2c(C)cc(=O)oc2c1	i	i
N#Cc1cc2c(nc1SCC(=O)Nc1sc3c(c1C#N)CCC3)CCCCCC2	i	i
Cc1ccc(C(=O)n2nc(-c3cccnc3)nc2N)cc1	42	92
Cc1ccc(-c2n[nH]c(=O)c3ccccc23)cc1S(=O)(=O)N(C)CCO	i	i
CC1CCCCC1NC(=O)CN1C(=O)CSc2cc(S(=O)(=O)N3CCCCCC3)ccc21 (stereo not given)	i	i
COc1ccc2c(=O)cc(-c3ccccc3)n(C)c2c1	105	i
O=C(Oc1cccc2cccnc12)c1ccco1	i	i
O=C(c1cccs1)N1CCN(S(=O)(=O)Cc2ccccc2)CC1	i	i
C[N+]1(CC(=O)Nc2ccc(F)cc2)CCN(C(=O)c2ccco2)CC1	i	i
CCc1ccc(C(C(=O)NC2CCCCC2)N(C(=O)CNC(=O)c2ccco2)c2cccnc2)cc1 (stereo not given)	i	i
CC(=O)c1c(N2CCN(C)CC2)[nH]c(-c2ccccc2)nc1=S	i	i
Cc1cccc(OCc2nc(C)cc(=O)[nH]2)c1	i	i

Compound activity from PubChem BioAssay.
